Inconclusive results are not listed. Calls of active or inactive are those of the source. Unless noted, calls follow the shape of the full dose curve. A value given as a limit tells only on which side of the number the result lay.

Sequence of Cytochrome P450 1A2 (Homo sapiens) (P05177 whole entry, looked up): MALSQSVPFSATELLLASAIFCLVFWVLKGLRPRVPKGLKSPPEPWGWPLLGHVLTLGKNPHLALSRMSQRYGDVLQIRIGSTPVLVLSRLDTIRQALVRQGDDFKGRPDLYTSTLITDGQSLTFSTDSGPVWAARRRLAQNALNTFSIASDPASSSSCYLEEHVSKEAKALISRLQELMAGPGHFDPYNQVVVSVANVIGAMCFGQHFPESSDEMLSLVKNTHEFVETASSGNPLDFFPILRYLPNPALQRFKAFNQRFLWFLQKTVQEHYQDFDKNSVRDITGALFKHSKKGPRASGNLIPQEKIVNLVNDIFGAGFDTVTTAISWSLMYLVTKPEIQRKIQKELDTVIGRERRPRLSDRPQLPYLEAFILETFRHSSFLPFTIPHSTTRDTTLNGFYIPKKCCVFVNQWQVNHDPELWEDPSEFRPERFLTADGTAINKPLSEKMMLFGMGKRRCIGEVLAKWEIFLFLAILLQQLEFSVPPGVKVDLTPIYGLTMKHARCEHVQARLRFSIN

System in the first experiment: not listed separately
The experiment can be described thus: AP1 Signaling Pathway (AID 357; active = well fitted curve in either direction with a large enough effect, not every such curve was filed as active;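 also: ME-180 reporter cells stimulated with EGF at its EC50 level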). To be noted: ME-180 (cervical carcinoma) AP-1-bla reporter, EGF-induced, beta-lactamase ratio, 5 h; series mostly up to 17.2 µM. In outline: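 Beta-lactamase reporter under AP-1 response element, ME-180 background. Stimulus: EC50 EGF. Compound exposure 5 h, 37 °C. Detection: CCF4, 2.5 h RT, 460/530 nm. Values: AC50 from titration.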
On to `Cc1ccccc1CN1C2=NCCN2C(=O)C2=C1CCN(Cc1ccccc1)C2`, for which the result was inactive.

Consider `COc1ccc2c(OC)c3ccoc3nc2c1OC`, for which the outcome was inactive.

As for `O=C1NC(=O)C(c2cn(-c3ccccc3)nc2-c2ccc(F)cc2)N1` (centres undefined), the outcome was inactive.

For the next experiment, the target named is Cytochrome P450 1A2 (Homo sapiens) (UniProt P05177). As to the kind of experiment: p450-cyp1a2 (AID 410). Also: potency is read from the fitted curve at half-maximal effect. As to conditions: recombinant CYP1A2, luciferin-ME demethylation, luminescence; series mostly up to 25.6 µM. The procedure:
The P450 gene superfamily is involved in metabolism and the clearance of xenobiotics. This assay used human CYP1A2 to measure the demethylation of luciferin 6' methyl ether (Luciferin-ME; Promega-Glo) to luciferin. The luciferin is then measured by luminescence after the addition of a luciferase detection regeant. Luciferin-ME concentration in the assay was equal to its Km for CYP1A2.
(§1) NCGC Assay Protocol Summary:
Two uL of enzyme and substrate mix (final concentrations: 20nM CYP1A2, 100uM Luciferin-ME, 100mM KPO4) were dispensed into a white, solid bottom 1536-well microtiter plate. 23nL of compound was transferred by a pin tool. The plate was incubated at room temperature for 10 min. Two uL of an NADPH regeneration solution (Promega supplied reagent) was dispensed and the reaction was allowed to continue for 60 min at room temperature. Then the reaction was stopped by reconstituted detection reagent. After another 20 min of incubation the plate was read on the ViewLux (Perkin Elmer) at 60 sec exposure and 2x2 binning. This protocol was carried out with Promega-Glo reagents and further information can be found at http://www.promega.com/tbs/tb325/tb325.pdf. Data were normalized to the to AC100 inhibition (57 uM furafylline).
Consider `Cc1ccccc1CN1C2=NCCN2C(=O)C2=C1CCN(Cc1ccccc1)C2`, for which the Potency result was “inactive”.

With `COc1ccc(C[C@H](N)C(=O)N[C@@H]2[C@H](O)[C@H](n3cnc4c(N(C)C)ncnc43)O[C@@H]2CO)cc1`, the Potency entry is “inactive”.

With `COc1ccc2c(OC)c3ccoc3nc2c1OC`, the Potency is 0.0794 µM (active).

System in the next experiment: not listed separately
The experiment can be described thus: Cell Viability - BJ (AID 421).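 Also: potency is read from the fitted curve at half-maximal effect; cells exposed to compound for 40 hours at 37 °C before readout.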 To be noted: BJ fibroblast viability, qHTS. In short, it runs like this:
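Luminescent ATP signal (CellTiter-Glo, 20 min at room temperature) served as the read-out of viable BJ cells after 40 hours of compound treatment. Responses were scaled between DMSO and 100 uM tamoxifen, and AC50 values were obtained by Hill modeling.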
Consider `CC(=O)O[C@@H]1CC(C)=C2[C@H]1[C@H](C)CC[C@H]2/C=C(\C)C(=O)O`, for which the Potency is > 92 µM (inactive).

With `Cc1ccc(N)cc1O`, the Potency is > 92 µM (inactive).

As for `Nc1ccccc1N`, the Potency is > 92 µM (inactive).

System in the next experiment: not listed separately
As to the kind of experiment: Cell Viability - Hek293 (AID 427;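 active = compounds whose dose-response curve shows a full or clear partial loss of cell viability, called from curve shape rather than a numeric limit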;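 also: potency is read from the fitted curve at half-maximal effect; cells exposed to compound for 40 hours at 37 °C before reading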). To be noted: qHTS. In short, it runs like this:
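Luminescent ATP read-out (CellTiter-Glo, 20 min RT) after 40 hr compound exposure at 37 °C in complete medium. Signal normalized to DMSO (basal) and 100 uM tamoxifen (100% inhibition); concentration-response fitted with the standard Hill equation to give AC50.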
With `CC(=O)O[C@@H]1CC(C)=C2[C@H]1[C@H](C)CC[C@H]2/C=C(\C)C(=O)O`, the Potency was > 92 µM (inactive).

Regarding `Cc1ccc(N)cc1O`, the Potency is > 92 µM (inactive).

`Nc1ccccc1N`: the Potency was > 92 µM (inactive).

System in a further experiment: not listed separately
As to the kind of experiment: Cell Viability - HepG2 (AID 433).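 Also: potency is read from the fitted curve at half-maximal effect; potency for ATP loss meaning cytotoxicity.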 To be noted: qHTS. In outline:
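In this qHTS format, a 40 h, 37 °C compound incubation of HepG2 cells in complete medium precedes a 20 min CellTiter-Glo step at room temperature. Tamoxifen and doxorubicin serve as positive controls; Hill-equation fits yield AC50.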
Take `CC(=O)O[C@@H]1CC(C)=C2[C@H]1[C@H](C)CC[C@H]2/C=C(\C)C(=O)O`: the Potency is > 92 µM (inactive).

As to `Cc1ccc(N)cc1O`, the Potency was > 92 µM (inactive).

For the compound `Nc1ccccc1N`, the Potency was > 92 µM (inactive).

System in a further experiment: not listed separately
As to the kind of experiment: Cell Viability - MRC5 (AID 434).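 Also: potency is read from the fitted curve at half-maximal effect; cells exposed to compound for 40 hours at 37 °C; potency reflects cytotoxicity seen as loss of intracellular ATP.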 As to conditions: MRC5 lung fibroblast viability, qHTS. In short, it runs like this: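 ATP luminescence read-out (CellTiter-Glo, 20 min RT) after 40 hr, 37 °C compound exposure of 1500 MRC5 cells/well. Data normalized to DMSO (basal) and 100 uM tamoxifen (100% inhibition); AC50 from standard Hill equation.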
With `CC(=O)O[C@@H]1CC(C)=C2[C@H]1[C@H](C)CC[C@H]2/C=C(\C)C(=O)O`, the Potency is > 92 µM (inactive).

For the compound `Cc1ccc(N)cc1O`, the Potency is > 92 µM (inactive).

Regarding `Nc1ccccc1N`, the Potency is > 92 µM (inactive).

System in the next experiment: not listed separately
The experiment can be described thus: Cell Viability - SK-N-SH (AID 435).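 Also: potency is read from the fitted curve at half-maximal effect; compound exposure lasted 40 h at 37 °C.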 As to conditions: SK-N-SH neuroblastoma cell viability qHTS.
Text: NIH Chemical Genomics Center [NCGC]
NIH Molecular Libraries Screening Centers Network [MLSCN]
National Institutes of Environmental Health Sciences [NIEHS]
National Toxicology Program [NTP]
We have developed a 1536-well cell-based assay for quantitative high throughput screening (qHTS) against a number of cell lines to determine in vitro cytotoxicity of small molecules. This particular assay uses the SK-N-SH cell line which is derived from human neuroblastoma.
as §1
The CellTiter-Glo luminescent cell viability assay (Promega) is a homogeneous method to measure the number of viable cells in culture. The end point readout of this assay is based on quantitation of intracellular ATP, an indicator of metabolic activity, using the luciferase reaction. Luciferase catalyzes the oxidation of beetle Luciferin to oxyluciferin and light in the presence of ATP. The luminescent signal is proportional to amount of ATP present.
Using the CellTiter-Glo luminescent cell viability assay, the amount of cellular ATP was measured in the SK-N-SH cell line with complete culture medium following compound treatment for 40 hours. The assay was performed in opaque white Kalypsys 1536-well plates. In the screen, tamoxifen and doxorubicin were used as positive controls. Library compounds were measured for their ability to cause acute toxicity in the cell line, as reflected by a decrease in intracellular ATP levels, in a concentration-dependent manner. Data were normalized to the controls for basal activity (DMSO only) and 100% inhibition (100 uM tamoxifen). AC50 values were determined from concentration-response data modeled with the standard Hill equation.
qHTS protocol fo CellTiter Glo SK-N-SH cellular assay
[Step] [Parameter] [Value] [Description]
1. Reagent; 5 uL; 1500 SK-N-SH cells/well
2. Time; 5 hr; 37 °C incubation
4. Controls; 23 nL; Tamoxifen 0.34 uM to 100 uM & Doxorubicin 0.02 nM to 100 uM
5. […]
8. Detection; Luminescence; Viewlux plate reader
Keywords: cell viability, cytotoxicity, SK-N-SH cell line, luminescence, NTPHTS, NTPHTS_NCGC, NIEHS, EPA, DSSTox, MLSMR, MLSCN, NIH Roadmap, qHTS, NCGC
`CC(=O)O[C@@H]1CC(C)=C2[C@H]1[C@H](C)CC[C@H]2/C=C(\C)C(=O)O`: the Potency was > 92 µM (inactive).

Turning to `Cc1ccc(N)cc1O`, the Potency is > 92 µM (inactive).

On to `Nc1ccccc1N`, for which the Potency is > 92 µM (inactive).

System in another experiment: not listed separately
The experiment can be described thus: NFAT Signaling Pathway (AID 444; active = well fitted curve in either direction with a large enough effect, not every such curve was filed as active;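 also: carbachol stimulus at about its EC50 of 1 µM final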). To be noted: Jurkat NFAT-bla M1, carbachol, beta-lactamase ratio, 5 h; series mostly up to 17.2 µM. In outline: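 Jurkat cells with NFAT-driven β-lactamase reporter and co-expressed M1 receptor, stimulated with carbachol (final 1 uM, ~EC50), compound titration, 5 h at 37 °C. CCF4 loaded 1 h at RT; 460/530 nm ratio gave %activity and AC50.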
On to `Cc1ccccc1CN1C2=NCCN2C(=O)C2=C1CCN(Cc1ccccc1)C2`, for which the result was inactive.

For the compound `COc1ccc2c(OC)c3ccoc3nc2c1OC`, the result was inactive.

For the compound `O=C1NC(=O)C(c2cn(-c3ccccc3)nc2-c2ccc(F)cc2)N1` (centres undefined), the result was inactive.

The values are drawn from PubChem BioAssay (NCATS).
